{"source": "paper PMC4336329", "about": "(PLoS ONE, 2015)", "note": "Among all 310,000 compounds or so, about 14,000 (4.5%) showed an effect of 50% or more. Effects have a minus sign here. The sample holds strong results, similar compounds and a random draw of the others, so the mix is not that of the screen.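 Further: peak tail current of the secondary pulse compared with the same well before compound.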"}
{"biological_target": "human ether-à-go-go-related gene (hERG) potassium channel (human, UniProt Q12809)", "sequence (Q12809 whole entry, looked up)": "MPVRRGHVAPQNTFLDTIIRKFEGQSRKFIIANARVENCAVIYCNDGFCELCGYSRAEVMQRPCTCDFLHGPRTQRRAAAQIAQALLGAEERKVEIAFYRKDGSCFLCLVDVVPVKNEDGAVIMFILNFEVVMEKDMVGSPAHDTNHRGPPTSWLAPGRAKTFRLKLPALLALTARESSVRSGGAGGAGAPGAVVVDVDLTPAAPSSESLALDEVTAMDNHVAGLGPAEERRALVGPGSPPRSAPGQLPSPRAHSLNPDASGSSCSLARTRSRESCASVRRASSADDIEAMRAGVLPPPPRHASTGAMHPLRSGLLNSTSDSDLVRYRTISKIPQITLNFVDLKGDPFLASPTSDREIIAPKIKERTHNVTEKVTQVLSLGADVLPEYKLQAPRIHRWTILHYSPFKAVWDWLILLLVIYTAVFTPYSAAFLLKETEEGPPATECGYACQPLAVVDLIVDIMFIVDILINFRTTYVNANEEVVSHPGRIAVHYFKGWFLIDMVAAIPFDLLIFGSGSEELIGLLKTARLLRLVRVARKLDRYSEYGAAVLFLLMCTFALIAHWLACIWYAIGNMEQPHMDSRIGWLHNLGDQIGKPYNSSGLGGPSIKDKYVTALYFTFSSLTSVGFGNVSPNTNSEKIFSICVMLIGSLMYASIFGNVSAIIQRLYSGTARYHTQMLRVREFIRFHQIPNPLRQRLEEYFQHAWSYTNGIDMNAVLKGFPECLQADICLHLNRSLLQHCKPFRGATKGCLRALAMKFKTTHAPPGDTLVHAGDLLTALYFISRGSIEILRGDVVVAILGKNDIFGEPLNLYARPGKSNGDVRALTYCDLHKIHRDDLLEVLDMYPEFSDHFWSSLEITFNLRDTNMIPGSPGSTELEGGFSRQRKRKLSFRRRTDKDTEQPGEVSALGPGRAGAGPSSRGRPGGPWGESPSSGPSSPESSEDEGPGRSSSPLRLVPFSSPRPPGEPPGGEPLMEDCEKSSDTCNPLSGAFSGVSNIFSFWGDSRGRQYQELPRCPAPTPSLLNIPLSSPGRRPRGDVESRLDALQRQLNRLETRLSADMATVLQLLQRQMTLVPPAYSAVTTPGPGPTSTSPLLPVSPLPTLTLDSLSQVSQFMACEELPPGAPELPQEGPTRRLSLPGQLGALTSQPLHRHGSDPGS", "assay": "primary screen, population patch clamp on CHO cells stably expressing hERG; higher = less effect of the substance", "units": {"hERG current change (%, negative = inhibition) at 10uM": "%"}}
{"smiles": "O=C(CN1CCN(Cc2ccccc2)CC1)N/N=C/C=C/c1ccco1", "hERG current change (%, negative = inhibition) at 10uM": -47.2}
{"smiles": "CN(Cc1ccccc1F)c1nc(-c2cccnc2)nc2ccccc12", "hERG current change (%, negative = inhibition) at 10uM": 3.92}
{"smiles": "Cc1oc(CC(C)C)cc1C(=O)NCCCC(=O)O", "hERG current change (%, negative = inhibition) at 10uM": 13.6}
{"smiles": "COc1ccc(C(O)(CCN2CCCCC2)C2CCCCC2)cc1.Cl", "note": "(centres unmarked)", "hERG current change (%, negative = inhibition) at 10uM": -27.4}
{"smiles": "CC(C)(CO)NCc1cccc(OCc2ccc(Cl)cc2)c1", "hERG current change (%, negative = inhibition) at 10uM": -30.8}
{"smiles": "CC1CCN(C(=S)Nc2ccc(SC(F)F)cc2)CC1", "hERG current change (%, negative = inhibition) at 10uM": -33}
{"smiles": "CC1CC(C)CN(C(=O)c2ccc(-c3ccc([N+](=O)[O-])cc3)o2)C1", "note": "(centres unmarked)", "hERG current change (%, negative = inhibition) at 10uM": -69.1}
{"smiles": "Cc1c(NC(=O)COC(=O)CSc2ccc(C(N)=O)cc2[N+](=O)[O-])c(=O)n(-c2ccccc2)n1C", "hERG current change (%, negative = inhibition) at 10uM": 23.1}
{"smiles": "Cc1ccc(S(=O)(=O)NCCC(=O)OCC(=O)Nc2ccccc2Cl)cc1", "hERG current change (%, negative = inhibition) at 10uM": -10.5}
{"smiles": "CCOc1ccc(NC(=O)CSc2nc(=O)n(CCCN3CCOCC3)c3c2CCC3)cc1", "hERG current change (%, negative = inhibition) at 10uM": -24.1}
{"smiles": "CCOc1ccc(N2C=Nc3ccc(OCC)cc3C2)cc1", "hERG current change (%, negative = inhibition) at 10uM": -63.9}
{"smiles": "CC(=O)c1ccc(S(=O)(=O)NC2CC(=O)N(c3ccc4c(c3)OCCO4)C2)cc1", "note": "(centres unmarked)", "hERG current change (%, negative = inhibition) at 10uM": 5.79}
{"smiles": "COc1ccc(CNCc2c(C(=O)N(C)C)nc3ccc(Cl)cn23)c(OC)c1", "hERG current change (%, negative = inhibition) at 10uM": -11.1}
{"smiles": "COc1ccc(N2CCN(CCNC(=O)Nc3cc(Cl)ccc3Cl)CC2)cc1", "hERG current change (%, negative = inhibition) at 10uM": 15.6}
{"smiles": "CC(C)OCCCn1c(=O)c2ccccc2n2c(CCC(=O)NCc3ccccn3)nnc12", "hERG current change (%, negative = inhibition) at 10uM": -14.4}
{"smiles": "OC1CCN(C(=S)NCCc2ccccc2)CC1", "hERG current change (%, negative = inhibition) at 10uM": -0.627}
{"smiles": "Cc1ccc(S(=O)(=O)NC(=O)C2CCCCC2)cc1", "hERG current change (%, negative = inhibition) at 10uM": 14.3}
{"smiles": "O=C(CSc1nc(=O)n(CCCN2CCOCC2)c2c1CCCC2)Nc1cccc(F)c1", "hERG current change (%, negative = inhibition) at 10uM": -56.2}
{"smiles": "C(=C\\c1ccccc1)/CSc1nnc(-c2ccccn2)n1Cc1ccco1", "hERG current change (%, negative = inhibition) at 10uM": -50.9}
{"smiles": "COc1cccc(CC2(CO)CCN(S(=O)(=O)N(C)C)CC2)c1", "hERG current change (%, negative = inhibition) at 10uM": 11.9}
{"smiles": "C=CCn1c(SCn2nnc3ccccc3c2=O)nnc1-c1ccc(Cl)cc1", "hERG current change (%, negative = inhibition) at 10uM": -61.2}
{"smiles": "N#CCN1C(=O)NC2(CCCc3sccc32)C1=O", "note": "(centres unmarked)", "hERG current change (%, negative = inhibition) at 10uM": 11.1}
{"smiles": "Cc1cc(=O)n2nc(N3CCC(C(=O)NCc4cccnc4)CC3)sc2n1", "hERG current change (%, negative = inhibition) at 10uM": 7.16}
{"smiles": "CCOC(=O)c1ccc(NC(=O)COc2ccccc2CNC2CCCC2)cc1.Cl", "hERG current change (%, negative = inhibition) at 10uM": -78.1}
{"smiles": "C/C(=C/c1ccccc1)C(=O)N1CCN(c2ccc(F)cc2)CC1", "hERG current change (%, negative = inhibition) at 10uM": -42.2}
{"smiles": "O=C(NC1CCCC1)C(c1ccncc1)N(Cc1ccco1)C(=O)c1ccc(-c2ccccc2)[nH]1", "note": "(centres unmarked)", "hERG current change (%, negative = inhibition) at 10uM": 1.38}
